Legend:
Assay in all cases: PBM binding z-score (relative to random genomic background probes); higher = stronger binding; sequences stand for … in GC…GCGATTGACAGCGTAGAATGAAGG
[1] = test system: PPARg:RXRa DBDmut IVT, anti-RXR (DBD mutation: RXRa K156A/R161A, NR concentration 270 nM, RXRa partner concentration 90 nM)
In short: (§1)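 Probes were double-stranded and carried 34-nt variable regions with direct-repeat seeds, single-nucleotide variants, half-site ablations and random human genomic background sequences, printed on custom Agilent 4×180K protein-binding microarrays. Arrays were incubated 1 h with ligand-free nuclear receptor dimers in PBS pH 7.4, 2% milk, 0.02% Triton X-100, 1 mM DTT, 0.2 mg/mL BSA and 0.4 mg/ml salmon testes DNA. Antibodies against each partner (one per run) detected binding, and scanned fluorescence was regression-normalized. Binding z-scores use the random background probes as reference.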

[2] = test system: PPARg:RXRa IVT, anti-PPARg (NR concentration 270 nM, RXRa partner concentration 90 nM)
In short: as §1

[3] = test system: PPARg DBDmut:RXRa IVT, anti-PPARg (DBD mutation: PPARg1 K132A/R137A, NR concentration 270 nM, RXRa partner concentration 90 nM)
In short: as §1

[4] = test system: PPARg DBDmut IVT, anti-PPARg (DBD mutation: PPARg1 K132A/R137A, NR concentration 270 nM)
In short: as §1

[5] = test system: PPARg homodimer (NR concentration 180 nM)
In short: as §1

[6] = test system: PXR:RXRa (NR concentration 270 nM, RXRa partner concentration 90 nM)
In short: as §1

[7] = test system: PXR homodimer (NR concentration 270 nM)
In short: as §1

[8] = test system: RARa:RXR (NR concentration 270 nM, RXRa partner concentration 90 nM)
In short: as §1

[9] = test system: RARa homodimer (NR concentration 270 nM)
In short: as §1

[10] = test system: RARb:RXRa (NR concentration 270 nM, RXRa partner concentration 90 nM)
In short: as §1

## GCTGCTAGGCCAACTGATGGTCAGCTAAAGCTCG
[1]
  PBM binding z-score: 1.28
[2]
  PBM binding z-score: -0.0931
[3]
  PBM binding z-score: -1.27
[4]
  PBM binding z-score: -1.3
[5]
  PBM binding z-score: -0.811
[6]
  PBM binding z-score: -0.987
[7]
  PBM binding z-score: -0.793
[8]
  PBM binding z-score: -0.653
[9]
  PBM binding z-score: -1.39
[10]
  PBM binding z-score: 0.829

## GCTAGTCGGTCAGTAAAAGGTCACACACCGGTCG
[1]
  PBM binding z-score: 2.63
[2]
  PBM binding z-score: 3.74
[3]
  PBM binding z-score: 0.159
[4]
  PBM binding z-score: 0.0206
[5]
  PBM binding z-score: 4.9
[6]
  PBM binding z-score: 5.25
[7]
  PBM binding z-score: 1.05
[8]
  PBM binding z-score: 6.26
[9]
  PBM binding z-score: 2.14
[10]
  PBM binding z-score: 4.65

## GCTCGGAGGACAAGGTCAGAGATTTGTCCGTAGA
[1]
  PBM binding z-score: -0.252
[2]
  PBM binding z-score: 0.673
[3]
  PBM binding z-score: -0.517
[4]
  PBM binding z-score: -0.427
[5]
  PBM binding z-score: 0.0878
[6]
  PBM binding z-score: 1.24
[7]
  PBM binding z-score: -0.24
[8]
  PBM binding z-score: 1.77
[9]
  PBM binding z-score: -0.275
[10]
  PBM binding z-score: 3.48

## CAGCCTAGATCAGGGCCAGTATAGGAGGAACGTT
[1]
  PBM binding z-score: -0.475
[2]
  PBM binding z-score: -0.568
[3]
  PBM binding z-score: -0.718
[4]
  PBM binding z-score: -0.931
[5]
  PBM binding z-score: -0.197
[6]
  PBM binding z-score: -0.797
[7]
  PBM binding z-score: -0.456
[8]
  PBM binding z-score: -0.741
[9]
  PBM binding z-score: -0.525
[10]
  PBM binding z-score: -0.399

## CGTCCAAGGCCAAAGGTCAGTGAAGAGATGACGG
[1]
  PBM binding z-score: 0.453
[2]
  PBM binding z-score: 3.33
[3]
  PBM binding z-score: -0.0649
[4]
  PBM binding z-score: -1.23
[5]
  PBM binding z-score: 3.96
[6]
  PBM binding z-score: 4.26
[7]
  PBM binding z-score: 0.612
[8]
  PBM binding z-score: 5.8
[9]
  PBM binding z-score: 1.79
[10]
  PBM binding z-score: 4.58

## CGAACTAGGTCGGAACAGGACAGTGAAGGATGAT
[1]
  PBM binding z-score: 4.12
[2]
  PBM binding z-score: 3.56
[3]
  PBM binding z-score: 0.508
[4]
  PBM binding z-score: -0.428
[5]
  PBM binding z-score: -0.2
[6]
  PBM binding z-score: -0.28
[7]
  PBM binding z-score: -0.583
[8]
  PBM binding z-score: 0.314
[9]
  PBM binding z-score: -0.0866
[10]
  PBM binding z-score: 0.543

## CCAGACAGGTGAAAAGGTAACTCAGCCTCGATTA
[1]
  PBM binding z-score: 1.6
[2]
  PBM binding z-score: 1.25
[3]
  PBM binding z-score: -0.262
[4]
  PBM binding z-score: -0.729
[5]
  PBM binding z-score: 1.18
[6]
  PBM binding z-score: 0.509
[7]
  PBM binding z-score: 0.481
[8]
  PBM binding z-score: 1.45
[9]
  PBM binding z-score: 1.21
[10]
  PBM binding z-score: 1.43

## CTTCCAAGGTCAAGGTCAGTGAAAGAGACTCGAA
[1]
  PBM binding z-score: 3.34
[2]
  PBM binding z-score: 4.97
[3]
  PBM binding z-score: 0.569
[4]
  PBM binding z-score: 0.303
[5]
  PBM binding z-score: 3.58
[6]
  PBM binding z-score: 4.76
[7]
  PBM binding z-score: 1.05
[8]
  PBM binding z-score: 5.07
[9]
  PBM binding z-score: 0.686
[10]
  PBM binding z-score: 5.83

## TAGCCTAGATCATTGGGCCAGTATAGTACGCATC
[1]
  PBM binding z-score: 0.771
[2]
  PBM binding z-score: 0.88
[3]
  PBM binding z-score: 0.335
[4]
  PBM binding z-score: -0.32
[5]
  PBM binding z-score: -0.814
[6]
  PBM binding z-score: -0.775
[7]
  PBM binding z-score: -0.695
[8]
  PBM binding z-score: -0.564
[9]
  PBM binding z-score: -0.292
[10]
  PBM binding z-score: -1.15

## AATACAGGGTCATCGTAGGCCAGTGTACGCACAG
[1]
  PBM binding z-score: 2.67
[2]
  PBM binding z-score: 4.1
[3]
  PBM binding z-score: 1.31
[4]
  PBM binding z-score: 0.904
[5]
  PBM binding z-score: 2.51
[6]
  PBM binding z-score: 4.95
[7]
  PBM binding z-score: 0.408
[8]
  PBM binding z-score: 5.01
[9]
  PBM binding z-score: 1
[10]
  PBM binding z-score: 4.35

## CCGACTGGGGCATAAAGTTACCATAAGCCAGCCC
[1]
  PBM binding z-score: 2.19
[2]
  PBM binding z-score: 1.79
[3]
  PBM binding z-score: -0.543
[4]
  PBM binding z-score: -1.06
[5]
  PBM binding z-score: -0.724
[6]
  PBM binding z-score: -0.621
[7]
  PBM binding z-score: -0.245
[8]
  PBM binding z-score: -0.613
[9]
  PBM binding z-score: -0.145
[10]
  PBM binding z-score: 0.149

## GCTTACGGGTCACAGGTTATAGCATGAATAGAAT
[1]
  PBM binding z-score: 4.72
[2]
  PBM binding z-score: 5.4
[3]
  PBM binding z-score: 2.51
[4]
  PBM binding z-score: 1.47
[5]
  PBM binding z-score: 1.81
[6]
  PBM binding z-score: 3.52
[7]
  PBM binding z-score: -0.0291
[8]
  PBM binding z-score: 4.84
[9]
  PBM binding z-score: 0.515
[10]
  PBM binding z-score: 4.03

## AGAATGAGGTAATACGTAGATCAGGGAAGAAAGT
[1]
  PBM binding z-score: 3.49
[2]
  PBM binding z-score: 0.83
[3]
  PBM binding z-score: 1.02
[4]
  PBM binding z-score: 0.684
[5]
  PBM binding z-score: -0.201
[6]
  PBM binding z-score: 0.144
[7]
  PBM binding z-score: 0.294
[8]
  PBM binding z-score: 0.431
[9]
  PBM binding z-score: 0.262
[10]
  PBM binding z-score: 0.0493

## GATACAAGGTCAAGGCCAGAGTACGCGTATTGAT
[1]
  PBM binding z-score: 3.92
[2]
  PBM binding z-score: 4.69
[3]
  PBM binding z-score: 1.01
[4]
  PBM binding z-score: 0.226
[5]
  PBM binding z-score: 2.18
[6]
  PBM binding z-score: 3.85
[7]
  PBM binding z-score: 0.847
[8]
  PBM binding z-score: 4.27
[9]
  PBM binding z-score: 0.975
[10]
  PBM binding z-score: 5.35

## ATCTCTAGGTAAAGATAGTTCTGTGAATGCAAAT
[1]
  PBM binding z-score: 2.5
[2]
  PBM binding z-score: 1.5
[3]
  PBM binding z-score: 0.815
[4]
  PBM binding z-score: 1.19
[5]
  PBM binding z-score: 0.736
[6]
  PBM binding z-score: 0.067
[7]
  PBM binding z-score: 0.184
[8]
  PBM binding z-score: 0.347
[9]
  PBM binding z-score: 0.978
[10]
  PBM binding z-score: 0.117

## CGAACTAGGTCATTGACAAGACAGTGAATAGTAA
[1]
  PBM binding z-score: 8.29
[2]
  PBM binding z-score: 8.45
[3]
  PBM binding z-score: 3.1
[4]
  PBM binding z-score: 1.15
[5]
  PBM binding z-score: 0.882
[6]
  PBM binding z-score: 1.26
[7]
  PBM binding z-score: 0.00701
[8]
  PBM binding z-score: 1.79
[9]
  PBM binding z-score: 0.336
[10]
  PBM binding z-score: 3.61

Source: the supplement of paper PMC6555819
